Data published in PubChem BioAssay AID588382 (National Center for Advancing Translational Sciences (NCATS), 2011).
About 150 (12%) of roughly 1,300 compounds were called active. Roughly 30% stayed inconclusive and do not appear here. Only a selection was taken, and actives are over-represented in it overall. Unmarked numbers belong to inactive results. Calls follow the shape of the dose curve; as a rule, active = well fitted cell-killing curve with a large enough effect; inconclusive = small, poorly fitted or top-dose-only effect, or effect the other way; inactive = flat fitted curve, though single readings scatter.

Experiment: qHTS of small molecules that selectively kill Giardia lamblia: Hit Validation in HepG2 cytotox;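 also: compound exposure lasted overnight at 37 deg C; nearly all actives have a fitted effect of over 55% in size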;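 as to activity change, negative = cytotoxicity: viability measured as cellular ATP by ATPLite luminescence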
Conditions: cell viability; Potency: HepG2 cytotoxicity; series mostly up to 38.3 µM; activity change, negative = cytotoxicity: at the top concentration
Outline: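 Counterscreen cytotoxicity: ATPLite luminescence (15 min, room temperature) measured in HepG2 cells exposed overnight at 37 deg C to pin-transferred compound (23 nL) after overnight pre-incubation.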
% is scaled to controls: 0 for no effect and ±100 for the full control effect; potency is read from the fitted curve at half-maximal effect.

Compared with `O=[N+]([O-])c1ccc(Nc2ccccc2)c2nonc12`, `O=[N+]([O-])c1ncc(Br)cc1Nc1ccccc1` is higher in “activity change, negative = cytotoxicity” value: -5.06% for the first, 14.2% for the second.

Compared with `O=[N+]([O-])c1nn(-c2ccc3c(c2)OCCO3)n(O)c1=NC1CCCCCC1`, `Cc1ccc(CN=c2c([N+](=O)[O-])nn(-c3ccc(Cl)cc3)n2O)cc1` is higher in “activity change, negative = cytotoxicity” value: 1.36% for the first, 3.22% for the second.

Going from `O=C(COc1cccnc1[N+](=O)[O-])Nc1ccc2c(c1)OCO2` to `COc1cccc(NC(=O)COc2cccnc2[N+](=O)[O-])c1`, the “activity change, negative = cytotoxicity” value rises from 2.74% to 5.3%.

First: Cc1ccc(C(=O)Nc2ccc3c(c2)OCCO3)o1
Second: Cc1ccc(CNC(=O)CSc2ccsc2[N+](=O)[O-])cc1
The “activity change, negative = cytotoxicity” value of the first is lower: -29% for the first, 11.7% for the second.

First: Cc1ncc([N+](=O)[O-])n1CCOC(=O)Nc1ccc([N+](=O)[O-])cc1
Second: Cc1ncc([N+](=O)[O-])n1CCOC(=O)C12CC3CC(CC(C3)C1)C2
The “activity change, negative = cytotoxicity” value of the first is higher: 9.82% for the first, -0.852% for the second.

First: O=c1c(-c2cccc([N+](=O)[O-])c2)[n+]([O-])c2ccccc2n1O
Second: O=Nc1c2ccc[nH]c-2c2ccc([N+](=O)[O-])cc12
The “activity change, negative = cytotoxicity” value of the first is higher: 15.3% for the first, 10.8% for the second.

Compared with `Cn1c(=O)c(=O)n(C)c2cc([N+](=O)[O-])c(N3CCOCC3)cc21`, `O=c1c([N+](=O)[O-])cccn1Cc1ccc(F)cc1Cl` is higher in “activity change, negative = cytotoxicity” value: -8.79% for the first, -5.01% for the second.

Going from `O=C(Nc1nccs1)c1cc([N+](=O)[O-])ccc1Cl` to `CC(NC(=O)COc1cccnc1[N+](=O)[O-])c1ccc(Cl)cc1Cl` (stereo not drawn), the “activity change, negative = cytotoxicity” value rises from -1.08% to 8.39%.

Going from `Cc1cc(=O)oc2cc(O)c(N=Nc3ccccc3)cc12` to `CCOC(=O)C1=C(C)NC2=C(C(=O)c3ccccc32)C1c1ccc([N+](=O)[O-])o1` (stereo not drawn), the “activity change, negative = cytotoxicity” value rises from -10.3% to -1.83%.

Going from `CC(NC(=O)Cn1cc(Br)c([N+](=O)[O-])n1)c1ccccc1` (stereo not drawn) to `O=C(CSc1ccsc1[N+](=O)[O-])NCc1ccccc1`, the “activity change, negative = cytotoxicity” value rises from 19% to 23.3%.

First: CCOC(=O)c1ccc(NS(C)(=O)=O)cc1
Second: COC(=O)c1ccc(Nc2ccc3nonc3c2[N+](=O)[O-])cc1
The “activity change, negative = cytotoxicity” value of the first is lower: 10.8% for the first, 12.5% for the second.

Compared with `CCn1cnc2c([N+](=O)[O-])c(NS(=O)(=O)c3ccc(C)cc3)ccc21`, `Cc1ccc(S(=O)(=O)N2[C@@H](c3cccc(Cl)c3)C(C(=O)O)=CC[C@H]2c2cccc(C)c2)cc1` is higher in “activity change, negative = cytotoxicity” value: -5.57% for the first, 18.2% for the second.

Compared with `COc1cc(/C=C2\SC(=O)N(Cc3ccc(Cl)cc3)C2=O)cc([N+](=O)[O-])c1O`, `COC(=O)[C@@]1(Cc2ccc(OC)cc2)[C@H]2c3cc(C(=O)N4CCCC4)n(CCn4cc([N+](=O)[O-])nc4C)c3C[C@H]2CN1C(=O)c1ccccc1` is higher in “activity change, negative = cytotoxicity” value: -0.415% for the first, 3.15% for the second.

First: O=C(Cc1ccccc1)Nc1nnc(-c2cccs2)s1
Second: CCOC(=O)c1nc(C(=O)NCc2ccc(C)cc2)nc2ccccc12
The “activity change, negative = cytotoxicity” value of the first is lower: -2.94% for the first, 18.3% for the second.

First: CN(C)/[N+]([O-])=N/Oc1ccc([N+](=O)[O-])cn1
Second: CC(C)CC(=O)NC(=S)NNC(=O)c1ccc([N+](=O)[O-])cc1
The “activity change, negative = cytotoxicity” value of the first is higher: 15% for the first, -5.24% for the second.

First: CC1CCCN(C(=O)c2ccc([N+](=O)[O-])o2)C1 (stereo not drawn)
Second: O=C(Nc1ccc(F)cc1)C1CCN(C(=O)c2ccc([N+](=O)[O-])cc2)CC1
The “activity change, negative = cytotoxicity” value of the first is lower: -11.8% for the first, -6.84% for the second.

Compared with `O=C(NNC(=O)c1cc(-c2ccncc2)nc2ccccc12)c1ccccc1O`, `C/C(=N/NC(=O)C(O)(c1ccccc1)c1ccccc1)c1ccc([N+](=O)[O-])o1` is lower in “activity change, negative = cytotoxicity” value: -18.8% for the first, -24.8% for the second.

Compared with `Cc1cc(N2CCN(C)CC2)nc2ccc(NC(=S)N3CCN(c4cccc(Cl)c4)CC3)cc12`, `Cc1cc(N2CCN(C)CC2)nc2ccc(NC(=S)N3CCN(c4ccc(Cl)cc4)CC3)cc12` is lower in “activity change, negative = cytotoxicity” value: -14.4% for the first, -17.9% for the second.

Compared with `O=c1sc(N2CCN(c3ccc(F)cc3)CC2)nc2ccsc12`, `COc1ccc2c3n([n+]([O-])c2c1)CCN=C3c1ccc(C)cc1` is lower in “activity change, negative = cytotoxicity” value: 21.6% for the first, 6.07% for the second.

With `CCOc1ccc(-c2c(C(=O)N/N=C/c3ccc(C)s3)nnn2-c2nonc2N)cc1` the “activity change, negative = cytotoxicity” value was 11%.

For `Cc1ccnc(NC(=O)c2ccc3c(c2)OCO3)c1`, the Potency was 0.585 µM (active).
In the case of `O=C1C(c2ccncc2)=C(O)c2ccccc21`, the Potency is reported as 5.85 µM (active).
For `CC(C)OC(=O)Nc1ccc2c(c1)N(C(=O)N1CCN(C)CC1)c1ccccc1CC2`, the Potency was 0.521 µM (active).
For `CCOC(=O)c1c(C)[nH]c2c1-c1ccccc1C(=O)C2=O`, the Potency was 2.61 µM (active).
For `O=S(=O)(Nc1cc(Sc2cccc3cccnc23)c(O)c2ccccc12)c1ccc(F)cc1`, the Potency was 4.65 µM (active).
With `CCn1cc(-c2cc(C(=O)O)c3ccccc3n2)cn1` the Potency was 2.07 µM (active).
For `Cc1cc(N2CCN(C)CC2)nc2ccc(NC(=S)N3CCN(c4ccc(F)cc4)CC3)cc12`, the Potency was 20.7 µM (active).
For `Cc1cccc(N2CCN(C(=S)Nc3ccc4nc(N5CCN(C)CC5)cc(C)c4c3)CC2)c1C`, the Potency was 4.65 µM (active).
For `Cc1cccc(N2CCN(C(=S)Nc3ccc4nc(N5CCN(C)CC5)cc(C)c4c3)CC2C)c1` (stereo not drawn), the Potency was 18.5 µM (active).
